Experimental data from PubChem BioAssay AID2796 (The Scripps Research Institute Molecular Screening Center, 2010).
In all, about 320,000 compounds went through this assay and about 8,000 (2.5%) were called active. The sample holds actives, similar compounds and a random draw of the others, so the mix is not that of the screen. A number with no mark means an inactive call. Cut-off read from the data, not from the text of the source: active = activation above about 47%; inactive = the rest.

Biological target: Aryl hydrocarbon receptor (Homo sapiens) (UniProt P35869)
Experiment: AHR activators, primary screen, cell-based, luminescence, luciferase reporter, human (AID 2796);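 note: 0% = vehicle wells and 100% = reference agonist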
Conditions: AHR-responsive luciferase reporter cells, at 5 µM, stronger effect = higher value

Chain of Aryl hydrocarbon receptor (Homo sapiens) (P35869 whole entry, looked up): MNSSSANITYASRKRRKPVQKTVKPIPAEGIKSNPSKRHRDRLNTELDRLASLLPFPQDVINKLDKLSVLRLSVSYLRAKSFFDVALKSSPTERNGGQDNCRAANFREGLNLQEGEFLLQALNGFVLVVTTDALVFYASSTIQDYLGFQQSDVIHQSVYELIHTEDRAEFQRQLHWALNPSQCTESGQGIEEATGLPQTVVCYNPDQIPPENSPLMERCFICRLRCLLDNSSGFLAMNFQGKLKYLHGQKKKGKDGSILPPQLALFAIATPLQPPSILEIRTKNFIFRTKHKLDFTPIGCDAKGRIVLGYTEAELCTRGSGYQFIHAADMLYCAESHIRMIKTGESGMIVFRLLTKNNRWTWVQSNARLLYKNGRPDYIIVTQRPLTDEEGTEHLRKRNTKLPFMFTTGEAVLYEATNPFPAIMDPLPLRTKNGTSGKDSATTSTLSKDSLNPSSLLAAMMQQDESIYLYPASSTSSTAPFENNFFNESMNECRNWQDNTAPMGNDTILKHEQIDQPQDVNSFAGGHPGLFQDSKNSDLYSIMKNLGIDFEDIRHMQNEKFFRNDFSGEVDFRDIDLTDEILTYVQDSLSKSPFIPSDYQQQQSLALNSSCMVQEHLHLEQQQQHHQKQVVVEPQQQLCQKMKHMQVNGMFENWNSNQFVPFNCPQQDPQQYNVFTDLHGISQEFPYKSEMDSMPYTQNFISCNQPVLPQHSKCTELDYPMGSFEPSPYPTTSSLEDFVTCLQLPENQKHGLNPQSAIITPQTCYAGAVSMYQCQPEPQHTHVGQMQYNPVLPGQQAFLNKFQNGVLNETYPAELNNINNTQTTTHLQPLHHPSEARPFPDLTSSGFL

| Structure (SMILES) | activation |
| --- | --- |
| CCCCSc1nnc(-c2ccc(C)cc2)o1 | -1.09% |
| O=C(Cn1c(NCCO)nc2ccccc21)c1ccc(Cl)cc1Cl | 103% (active) |
| COc1ccc(-c2cc(C(=O)NCCCn3ccnc3)no2)cc1 | 15.1% |
| Cc1ccc(/C=C(\C#N)C(=O)Nc2cccc3ncccc23)o1 | 7% |
| C/C(=N\NC(=S)Nc1ccc(C)cc1)c1cc2ccccc2o1 | 70.2% (active) |
| Fc1ccc2cnc(-c3ccccc3)cc2c1 | 31.9% |
| COc1cc(C=NNC(=O)c2cccnc2)ccc1OC(=O)c1ccccc1F | 7.39% |
| Cc1c(/C=N\NC(=O)c2cc3ccccc3o2)c2ccccc2n1C | 26.2% |
| CC1Cc2ccccc2N1C(=O)CSc1nnc(C2CC2)n1C (configuration not stated) | 93% (active) |
| Cc1ccc(-c2nnc(-n3nnc4ccccc43)c3ccccc23)cc1 | 1.43% |
| O=C(CSc1nnc(-c2ccccc2O)o1)NC1CCCCC1 | -6.68% |
| COc1cccc(C2=CC(=O)C[C@H](c3ccc(OC)c(OC)c3)C2)c1 | 2.2% |
| COc1cc(NC(=O)CSc2ccc(-c3cccnc3)nn2)cc(OC)c1 | 44.9% |
| O=[N+]([O-])c1cc(S(=O)(=O)NCCc2ccccn2)ccc1Cl | -0.28% |
| CCOC(=O)Cc1ncccc1C(=O)Nc1ccc(OC(F)(F)F)cc1 | 78.1% (active) |
| CCc1nc(Nc2ccc3nccnc3c2)c2oc3ccccc3c2n1 | 85.3% (active) |
| COc1cccc(OC)c1C(=O)Nc1c(C(=O)N2CCN(c3ccccn3)CC2)oc2ccccc12 | -3.46% |
| COCc1nnc(NC(=O)c2ccc3c(c2)OCO3)s1 | 50% (active) |
| CCCCOc1ccc(C(=O)NCC(=O)OCC(=O)N2CCN(S(=O)(=O)c3ccc(C)cc3C)CC2)cc1 | 0.36% |
| Cn1nc(-c2ccc(Cl)cc2)c2cc(C(=O)NCc3ccco3)sc21 | 79.7% (active) |
| COCCN(CCOC)S(=O)(=O)c1ccc(/C(O)=C(\C#N)c2nc3ccccc3[nH]2)cc1 | 6.43% |
| O=C(Nc1sc2c(c1C(=O)O)CCC2)c1ccccc1F | 13.6% |
| COC(=O)C1=C(C)N(c2ccc(C)cc2)/C(=C/c2ccc(O)cc2)C1=O | 2.06% |
| CCOc1ccc(S(=O)(=O)Nc2nc3cc(OC)ccc3s2)cc1 | -1.36% |

| Structure (SMILES) | activation |
| --- | --- |
| Cc1ccc(C(=O)NCC(=O)OCc2nnc(-c3ccccc3)o2)cc1 | 1.68% |
| COc1ccc2c(c1)CC[C@@H]1[C@@H]2CC[C@]2(C)C(=O)CC[C@@H]12 | -1.47% |
| CCn1c2ccccc2c2cc(NC(=O)COC(=O)c3cc(S(=O)(=O)N4CCCCC4)ccc3Cl)ccc21 | 34.2% |
| CCOc1ccc(NC(=O)Nc2cc(C)ccc2OC)cc1 | -5.37% |
| CCOC(=O)c1c(C2CC2)csc1NC(=O)CSCc1c(C)noc1C | 74.2% (active) |
| Cc1noc(C)c1NC(=O)Nc1ccc2c(c1)C(=O)N([C@H](C)CO)C[C@H](C)[C@@H](CN(C)S(=O)(=O)c1cn(C)cn1)O2 | 0.71% |
| COc1c(Cl)cc(C(=O)Nc2ccc(Cl)cn2)cc1Cl | 67.2% (active) |
| CC1=CC=CC2=N/C(=N\S(=O)(=O)c3ccc(F)cc3F)c3ccccc3CN12 | 68.7% (active) |
| Cc1ccc(C2Nc3cccc4cccc(c34)N2)cc1 | 30.3% |
| COc1ccccc1NC(=O)c1cc(Cl)nnc1Cl | 17.1% |
| CC(=O)Nn1cc2c(=O)n(C)c(=O)n(C)c2c1 | 1.7% |
| CCOC(=O)c1nc(Nc2ccc(C(=O)OC)cc2)c2ccccc2n1 | 1.95% |
| O=C(Cn1ncc(N2CCCC2)c(Br)c1=O)c1ccc(Cl)cc1 | 3.04% |
| Nc1ccc(S(=O)(=O)Nc2nccc(/C=C/c3ccc(Br)s3)n2)cc1 | -1.58% |
| Cc1ccc(C(=O)Nc2ccc3c(c2)OCO3)cc1S(=O)(=O)N1CCCCC1 | 38.4% |
| O=C(COC(=O)c1ccc2c(c1)OCCO2)NCc1ccccc1Cl | -0.15% |
| CCN(CC)S(=O)(=O)c1ccc(N2CCCC2)c(NC(=O)c2ccc([N+](=O)[O-])o2)c1 | 0.5% |
| Cc1c(CN2CCC(n3nccc3NC(=O)CCc3ccccc3)CC2)cnn1C | 1.39% |
| Cc1cc(=O)oc2cc(OCC(=O)N3CCN(c4ccc(F)cc4)CC3)c(Cl)cc12 | -0.42% |
| Cc1cccc(NC(=S)Nc2ccc(Cl)c(Cl)c2)c1 | 2.86% |
| c1ccc(-c2cn3c(n2)CCc2ccc4cccnc4c2-3)cc1 | 64% (active) |
| O=C(NCc1ccc2c(c1)OCO2)c1cc([N+](=O)[O-])ccc1N1CCOCC1 | -0.76% |
| C#CCNc1ccc(C(=O)OCC)cc1 | -1.69% |
